Experimental findings from PubChem BioAssay (NCI) are described below.

“And” between values parts separate entries of the source, which are not always exact repeats. Equal values may be shown once. About 83,000 compounds went through this panel and 20% of them were active in at least one assay; those are over-represented in the sample as a whole.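 A percent growth of 40 corresponds to 60% growth inhibition; 0 means no net growth; -100 means all cells died. Active threshold: below 10.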 Unmarked numbers belong to inactive results. The source made the active and inactive calls.

The assay has as its system MDA-MB-468 breast. The experiment in a line: NCI-60 one-dose screen, 48 h (100 = growth as untreated, 0 = no growth, -100 = all killed). To be noted: 10 µM unless noted.

For `Clc1ccc(-c2cnc3c(-c4ccnc(N5CCNCC5)c4)cnn3c2)cc1`, the growth is 16.3%. Consider `Nc1nc(-c2cccc([N+](=O)[O-])c2)c(N=Nc2cccc(Cl)c2)s1`, for which the growth was 11.5%. On to `NNC(=O)c1ccccc1N`, for which the growth is 94.8%. As for `CNc1cc(-c2cccc(OC(F)(F)F)c2)nc2ccc(N3CCCC3)cc12`, the growth was -69.7% (active) and -68% (active) and -66.2% (active). The result for `COc1ccc(/C=C(/c2ccccc2)[N+](=O)[O-])cc1` reads -77.6% (active). For `Cc1ccc(S(=O)(=O)c2nc(-c3ccccc3)oc2Sc2nc3ccccc3s2)cc1`, the growth is 52.1%. On to `COc1ccccc1C1=C(Br)C(=O)c2nc(C)ccc2C1=O`, for which the growth is 107%. As for `Cc1[nH]n(C(=S)Nc2nc3cc(Cl)c(F)cc3s2)c(=O)c1N=Nc1ccc(F)c(Cl)c1`, the growth is 114%. Take `O=C(CN1CCN(c2cc3c(cc2F)c(=O)c(C(=O)O)cn3C2CC2)CC1)N/N=C/c1ccncc1`: the growth was 99.6%. For `COc1ccc([C@@H]2c3[nH]c4ccccc4c3C[C@H]3C(=O)N(C4CCN(CC5CCCCC5)CC4)CC(=O)N23)c(OC)c1`, the growth is 58.7%.

`Oc1c(CNCCNCc2cc(Cl)cc(Cc3ccccc3)c2O)cc(Cl)cc1Cc1ccccc1`: the growth is 24.2%. The result for `CCn1c(SCCc2ccccc2)nnc1-c1nn(-c2ccc(Cl)cc2Cl)c(-c2ccc(Cl)cc2)c1C` reads 45.9%; that for `O=C(N/N=C/c1c(Cl)cccc1Cl)c1ccccc1Nc1ccnc(C(F)(F)F)c1`, 53.5%.
